Assay results reported in PubChem BioAssay (NCI).
The panel holds about 79,000 compounds, 15% with a hit somewhere; the sample as a whole holds those more often. Activity calls are given as the source filed them. Cut-off read from the data, not from the text of the source: active = growth inhibition above about 70%; inactive = the rest.

Assays:
[1] = NCI Yeast Anticancer Drug Screen. Data for the rad52 strain (AID 147);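 note: 0% = growth of vehicle-treated control cultures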; conditions: S. cerevisiae rad52 mutant growth inhibition, hits give high values
Summary of the method: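 DNA repair-defective yeast; compound exposure; growth scored against vehicle controls.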

[2] = NCI Yeast Anticancer Drug Screen. Data for the wt1 strain (AID 149);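 note: 0% = growth of vehicle-treated wt1 cultures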; conditions: S. cerevisiae wt1 strain (SPY 50644) growth inhibition, hits give high values
Summary of the method: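 Readout: yeast growth inhibition, normalised to vehicle controls, in the wt1 strain exposed to test compounds.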

[3] = NCI Yeast Anticancer Drug Screen. Data for the rad50EPP+ strain (AID 151);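 note: 0% = growth of vehicle-treated control cultures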; conditions: S. cerevisiae rad50 mutant strain, hits give high values
Summary of the method: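 rad50EPP+ yeast treated with test compounds. Readout: growth vs vehicle control.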

[4] = NCI Yeast Anticancer Drug Screen. Data for the mgt1 strain (AID 153); conditions: S. cerevisiae mgt1 mutant growth inhibition, hits give high values
Summary of the method: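 Growth inhibition relative to vehicle controls was scored for the mgt1 yeast strain after compound exposure.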

[5] = NCI Yeast Anticancer Drug Screen. Data for the rad50 strain (AID 155);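 note: 0% = growth of vehicle-only cultures of the same strain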; conditions: S. cerevisiae rad50 strain growth inhibition, hits give high values
Summary of the method: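 Compounds were tested on a yeast strain with an engineered DNA damage repair alteration; the reported value is growth inhibition normalised to vehicle treatment.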

[6] = NCI Yeast Anticancer Drug Screen. Data for the mec2-1 strain (AID 157); conditions: S. cerevisiae mec2-1 strain, hits give high values
Summary of the method: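 Growth inhibition is read against vehicle-treated controls after compound exposure of the mec2-1 yeast strain, which is defective in DNA damage repair or cell cycle control.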

[7] = NCI Yeast Anticancer Drug Screen. Data for the rad14 strain (AID 159);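 note: 0% = growth of vehicle-treated control cultures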; conditions: S. cerevisiae rad14 strain growth inhibition, hits give high values
Summary of the method: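 Compound-treated yeast with a defined DNA-repair lesion; growth inhibition normalised to vehicle-treated cultures.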

[8] = NCI Yeast Anticancer Drug Screen. Data for the CLN2oe strain (AID 163);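 note: 0% = growth of vehicle-only control cultures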; conditions: S. cerevisiae CLN2oe strain, hits give high values
Summary of the method: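 Compound-treated yeast; growth vs vehicle ctrl = % inhibition. Genetically altered strain (cell-cycle control).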

[9] = NCI Yeast Anticancer Drug Screen. Data for the cln2 rad14 strain (AID 165);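 note: 0% = growth equal to vehicle treated cultures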; conditions: S. cerevisiae cln2 rad14 strain, hits give high values
Summary of the method: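 Growth inhibition, relative to vehicle-treated controls, is the read-out. The test organism is a yeast strain with defined genetic alterations, cln2 rad14.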

[10] = NCI Yeast Anticancer Drug Screen. Data for the bub3 strain (AID 167); conditions: S. cerevisiae bub3 mutant strain, hits give high values
Summary of the method: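 Growth of a checkpoint-deficient yeast mutant is measured after compound exposure. Values represent inhibition relative to vehicle.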

[11] = NCI Yeast Anticancer Drug Screen. Data for the wt2 strain (AID 169);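 note: 0% = growth of vehicle-treated yeast cultures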; conditions: S. cerevisiae wt2 strain growth inhibition, hits give high values
Summary of the method: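 Compound exposure of yeast; growth compared with vehicle controls; inhibition reported.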

[12] = NCI Yeast Anticancer Drug Screen. Data for the mlh1 strain (AID 171);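 note: 0% = growth of vehicle-treated control cultures of the same strain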; conditions: S. cerevisiae mlh1 strain growth inhibition, hits give high values
Summary of the method: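 Compounds are applied to a genetically altered yeast strain, and its growth is compared with that of vehicle-treated cultures to give percent inhibition.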

[13] = NCI Yeast Anticancer Drug Screen. Data for the sgs1 strain (AID 173);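 note: 0% = growth of vehicle-only control cultures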; conditions: S. cerevisiae sgs1 mutant, hits give high values
Summary of the method: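 Compounds applied to genetically altered yeast; growth compared with vehicle-treated cultures to give % inhibition.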

[14] = NCI Yeast Anticancer Drug Screen. Data for the mlh1 rad18 strain (AID 175); conditions: S. cerevisiae mlh1 rad18 strain growth inhibition, hits give high values
Summary of the method: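 Cells of a genetically altered yeast strain, deficient in DNA damage repair, were treated with compound. Their growth was then compared with that of vehicle-treated cultures to give inhibition.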

[15] = NCI Yeast Anticancer Drug Screen. Data for the rad18 strain (AID 177); conditions: S. cerevisiae rad18 mutant growth inhibition, hits give high values
Summary of the method: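 Compounds are applied to a repair-deficient yeast strain, and growth is compared with that of vehicle-treated cultures to give percent inhibition.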

[16] = NCI Yeast Anticancer Drug Screen. Data for the sgs1 mgt1 strain (AID 161);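 note: 0% = growth of cultures given vehicle only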; conditions: S. cerevisiae sgs1 mgt1 strain, hits give high values
Summary of the method: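 Growth of a repair-deficient yeast mutant was monitored after compound treatment and expressed as inhibition relative to vehicle-treated cultures.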

[17] = at 5.0 µM (retest, dose inferred, filed as 0.5)
[18] = at 50.0 µM (retest, dose inferred, filed as 5.0)

Measured: growth inhibition

O=C1CC(=O)c2ccccc21
active: [4]; at 100.0 µM 72% | [5]; at 50.0 µM 87.4% | [9]; at 50.0 µM 70.5% | [14]; at 50.0 µM 70% | [15]; at 100.0 µM 74%
inactive: [1]; at 1.2 µM -2% | [1]; at 3.7 µM -1% | [1]; at 11.0 µM 3% | [1]; at 33.0 µM 9% | [1]; at 100.0 µM 50% | [2]; at 1.2 µM 0% | [2]; at 3.7 µM -1% | [2]; at 11.0 µM 0% | [2]; at 33.0 µM 5% | [2]; at 100.0 µM 17% | [3]; at 1.2 µM -3% | [3]; at 3.7 µM -1% | [3]; at 11.0 µM 6% | [3]; at 33.0 µM 18% | [3]; at 100.0 µM 55% | [4]; at 1.2 µM -1% | [4]; at 3.7 µM 0% | [4]; at 11.0 µM 1% | [4]; at 33.0 µM 3% | [5]; at 1.2 µM 4% | [5]; at 3.7 µM 3% | [5]; [17] 3% | [5]; at 11.0 µM -9% | [5]; at 33.0 µM 14% | [5]; [18] 69% | [5]; at 100.0 µM 46% | [6]; at 1.2 µM 1% | [6]; at 3.7 µM 2% | [6]; [17] 1% | [6]; at 11.0 µM 4% | [6]; at 33.0 µM 10% | [6]; [18] 53% | [6]; at 50.0 µM 46.3% | [6]; at 100.0 µM 40% | [7]; at 1.2 µM 0% | [7]; at 3.7 µM 3% | [7]; at 11.0 µM 5% | [7]; at 33.0 µM 12% | [7]; at 100.0 µM 56% | [8]; at 1.2 µM -9% | [8]; at 3.7 µM -1% | [8]; at 11.0 µM 3% | [8]; at 33.0 µM 1% | [8]; at 100.0 µM 48% | [9]; [17] 0% | [9]; [18] 57% | [10]; at 1.2 µM -2% | [10]; at 3.7 µM -1% | [10]; [17] -4% | [10]; at 11.0 µM 0% | [10]; at 33.0 µM 3% | [10]; [18] 6% | [10]; at 50.0 µM 67.9% | [10]; at 100.0 µM 35% | [11]; at 1.2 µM 0% | [11]; at 3.7 µM 8% | [11]; at 11.0 µM 1% | [11]; at 33.0 µM 5% | [11]; at 100.0 µM 37% | [12]; at 1.2 µM -1% | [12]; at 3.7 µM 0% | [12]; at 11.0 µM 2% | [12]; at 33.0 µM 4% | [12]; at 100.0 µM 65% | [13]; at 1.2 µM -1% | [13]; at 3.7 µM 2% | [13]; at 11.0 µM 6% | [13]; at 33.0 µM 18% | [13]; at 100.0 µM 57% | [14]; [17] 1% | [14]; [18] 12% | [15]; at 1.2 µM -1% | [15]; at 3.7 µM 2% | [15]; at 11.0 µM 7% | [15]; at 33.0 µM 23%

CNC(=O)OCc1c(COC(=O)NC)c(-c2ccc(Cl)c(Cl)c2)n2c1SCC2
inactive: [1]; at 1.2 µM 0% | [1]; at 3.7 µM 0% | [1]; at 11.0 µM 3% | [1]; at 33.0 µM 14% | [2]; at 1.2 µM -1% | [2]; at 3.7 µM 0% | [2]; at 11.0 µM -1% | [2]; at 33.0 µM -3% | [2]; at 100.0 µM 6% | [3]; at 1.2 µM -3% | [3]; at 3.7 µM -3% | [3]; at 11.0 µM -3% | [3]; at 33.0 µM -3% | [3]; at 100.0 µM 4% | [4]; at 1.2 µM -4% | [4]; at 3.7 µM -1% | [4]; at 11.0 µM -1% | [4]; at 33.0 µM -3% | [4]; at 100.0 µM 12% | [5]; at 1.2 µM -1% | [5]; at 3.7 µM -3% | [5]; [17] -17% | [5]; at 11.0 µM -3% | [5]; at 33.0 µM 4% | [5]; [18] 35% | [5]; at 50.0 µM 65.7% | [6]; at 1.2 µM -2% | [6]; at 3.7 µM -4% | [6]; [17] 0% | [6]; at 11.0 µM -3% | [6]; at 33.0 µM -4% | [6]; [18] 18% | [6]; at 50.0 µM 27.3% | [6]; at 100.0 µM 38% | [7]; at 1.2 µM 0% | [7]; at 3.7 µM 2% | [7]; at 11.0 µM 4% | [7]; at 33.0 µM 18% | [16]; [17] -5% | [16]; [18] 32% | [16]; at 50.0 µM 39.4% | [8]; at 1.2 µM -1% | [8]; at 3.7 µM -6% | [8]; at 11.0 µM -6% | [8]; at 33.0 µM -5% | [8]; at 100.0 µM -1% | [9]; [17] -3% | [9]; [18] 23% | [9]; at 50.0 µM 25.1% | [10]; at 1.2 µM -2% | [10]; at 3.7 µM -5% | [10]; [17] 0% | [10]; at 11.0 µM -4% | [10]; at 33.0 µM -6% | [10]; [18] 9% | [10]; at 50.0 µM 4.3% | [10]; at 100.0 µM 20% | [12]; at 1.2 µM -1% | [12]; at 3.7 µM -2% | [12]; at 11.0 µM -3% | [12]; at 33.0 µM -2% | [12]; at 100.0 µM 44% | [14]; [17] 2% | [14]; [18] 58% | [15]; at 1.2 µM 0% | [15]; at 3.7 µM 3% | [15]; at 11.0 µM 11% | [15]; at 33.0 µM 48%
active: [1]; at 100.0 µM 76% | [5]; at 100.0 µM 76% | [7]; at 100.0 µM 85% | [14]; at 50.0 µM 86% | [15]; at 100.0 µM 95%

Cc1ccc(NC(=O)/C(CC2N=c3c(ccc4c(O)c5ccccc5c(O)c34)=NC2O)=N/NC(C)(C)C)cc1 (stereo not drawn)
active: [5]; at 50.0 µM 77.6%
inactive: [1]; at 1.2 µM 7% | [1]; at 3.7 µM 9% | [1]; at 11.0 µM 33% | [1]; at 33.0 µM 49% | [1]; at 100.0 µM 61% | [2]; at 1.2 µM -19% | [2]; at 3.7 µM 2% | [2]; at 11.0 µM -2% | [2]; at 33.0 µM 8% | [2]; at 100.0 µM -6% | [3]; at 1.2 µM 16% | [3]; at 3.7 µM 34% | [3]; at 11.0 µM 44% | [3]; at 33.0 µM 50% | [3]; at 100.0 µM 54% | [4]; at 1.2 µM 16% | [4]; at 3.7 µM 5% | [4]; at 11.0 µM -1% | [4]; at 33.0 µM 22% | [4]; at 100.0 µM 22% | [5]; at 1.2 µM 17% | [5]; at 3.7 µM 23% | [5]; [17] -3% | [5]; at 11.0 µM 30% | [5]; at 33.0 µM 54% | [5]; [18] 65% | [5]; at 100.0 µM 65% | [6]; at 1.2 µM 15% | [6]; at 3.7 µM 18% | [6]; [17] 13% | [6]; at 11.0 µM 38% | [6]; at 33.0 µM 44% | [6]; [18] 25% | [6]; at 50.0 µM 1.25% | [6]; at 100.0 µM 35% | [7]; at 1.2 µM 9% | [7]; at 3.7 µM -9% | [7]; at 11.0 µM -10% | [7]; at 33.0 µM 0% | [7]; at 100.0 µM 1% | [8]; at 1.2 µM -5% | [8]; at 3.7 µM -2% | [8]; at 11.0 µM 3% | [8]; at 33.0 µM 0% | [8]; at 100.0 µM 1% | [9]; [17] -25% | [9]; [18] -3% | [9]; at 50.0 µM -19.9% | [10]; at 1.2 µM -3% | [10]; at 3.7 µM -2% | [10]; [17] 3% | [10]; at 11.0 µM -1% | [10]; at 33.0 µM 1% | [10]; [18] 17% | [10]; at 50.0 µM 33.6% | [10]; at 100.0 µM -1% | [11]; at 1.2 µM 0% | [11]; at 3.7 µM 1% | [11]; at 11.0 µM 4%
